# What was measured:
# Assay in all cases: DAPPL (digital affinity profiling via proximity ligation, sequencing); 10 mM Tris-HCl pH 7.5, 50 mM NaCl, 1 mM DTT, 4% glycerol, room temperature, 30 min; GST-TFs on glutathione beads, 16-mer random dsDNA library, 0.1% formaldehyde crosslink after washing; high values mean tight binding
# Conditions in all cases: protein: recombinant; tags: N-terminal GST; dsDNA, one strand shown
# FLI1 = target: T1, FLI1 (Homo sapiens, UniProt Q01543 1-452)
# T1 sequence: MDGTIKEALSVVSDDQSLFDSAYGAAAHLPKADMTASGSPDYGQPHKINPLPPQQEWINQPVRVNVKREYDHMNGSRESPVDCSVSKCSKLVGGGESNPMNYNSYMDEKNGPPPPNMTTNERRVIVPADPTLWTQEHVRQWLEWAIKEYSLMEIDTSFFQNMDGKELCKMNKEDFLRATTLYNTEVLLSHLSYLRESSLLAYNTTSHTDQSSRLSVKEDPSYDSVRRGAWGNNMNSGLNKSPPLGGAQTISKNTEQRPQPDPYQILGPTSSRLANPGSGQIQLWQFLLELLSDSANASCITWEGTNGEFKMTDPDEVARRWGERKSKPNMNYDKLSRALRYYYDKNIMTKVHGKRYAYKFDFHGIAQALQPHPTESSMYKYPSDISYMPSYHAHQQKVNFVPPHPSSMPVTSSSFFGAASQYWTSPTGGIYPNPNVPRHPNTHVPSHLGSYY
# Outline: (§1)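 GST fusions of human transcription factors were expressed in yeast and captured with glutathione beads. Once given DNA barcodes and pooled alongside a tag-only sample, they were incubated for 30 min at room temperature with 200 nmole of a random double-stranded 16-mer DNA library in Tris/NaCl/DTT/glycerol buffer, then washed, crosslinked (0.1% formaldehyde), proximity-ligated, PCR-amplified and sequenced on an Illumina NextSeq500. The binding signal of each hexamer is its read frequency for a factor divided by its frequency for the tag-only sample.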
# ELK1 = target: T2, ELK1 (Homo sapiens, UniProt P19419 1-428)
# T2 sequence: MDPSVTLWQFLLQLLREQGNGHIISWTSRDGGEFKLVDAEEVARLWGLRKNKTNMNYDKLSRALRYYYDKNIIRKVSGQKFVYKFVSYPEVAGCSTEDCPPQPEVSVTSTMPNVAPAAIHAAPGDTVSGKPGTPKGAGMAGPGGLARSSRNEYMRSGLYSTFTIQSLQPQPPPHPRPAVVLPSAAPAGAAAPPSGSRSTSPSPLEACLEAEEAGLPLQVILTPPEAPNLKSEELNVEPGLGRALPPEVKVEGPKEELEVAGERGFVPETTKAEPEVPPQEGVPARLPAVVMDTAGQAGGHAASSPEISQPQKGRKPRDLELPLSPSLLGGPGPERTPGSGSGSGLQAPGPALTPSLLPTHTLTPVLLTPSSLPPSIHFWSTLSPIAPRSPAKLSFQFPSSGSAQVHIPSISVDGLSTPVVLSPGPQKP
# Outline: as §1
# GABPA = target: T3, GABPA (Homo sapiens, UniProt Q06546 1-454)
# T3 sequence: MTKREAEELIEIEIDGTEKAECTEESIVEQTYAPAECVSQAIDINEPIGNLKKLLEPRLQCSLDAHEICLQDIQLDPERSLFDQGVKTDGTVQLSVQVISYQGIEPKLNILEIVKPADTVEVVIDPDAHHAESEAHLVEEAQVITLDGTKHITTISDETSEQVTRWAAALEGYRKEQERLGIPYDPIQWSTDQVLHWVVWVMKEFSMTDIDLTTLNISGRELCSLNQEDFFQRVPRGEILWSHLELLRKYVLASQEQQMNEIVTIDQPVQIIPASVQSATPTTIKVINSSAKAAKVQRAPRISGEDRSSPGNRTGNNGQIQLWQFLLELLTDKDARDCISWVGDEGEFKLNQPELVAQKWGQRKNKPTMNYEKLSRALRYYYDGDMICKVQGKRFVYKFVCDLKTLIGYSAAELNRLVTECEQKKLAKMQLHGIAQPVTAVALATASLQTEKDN
# Outline: as §1
# ERG = target: T4, ERG (Homo sapiens, UniProt P11308 1-479)
# T4 sequence: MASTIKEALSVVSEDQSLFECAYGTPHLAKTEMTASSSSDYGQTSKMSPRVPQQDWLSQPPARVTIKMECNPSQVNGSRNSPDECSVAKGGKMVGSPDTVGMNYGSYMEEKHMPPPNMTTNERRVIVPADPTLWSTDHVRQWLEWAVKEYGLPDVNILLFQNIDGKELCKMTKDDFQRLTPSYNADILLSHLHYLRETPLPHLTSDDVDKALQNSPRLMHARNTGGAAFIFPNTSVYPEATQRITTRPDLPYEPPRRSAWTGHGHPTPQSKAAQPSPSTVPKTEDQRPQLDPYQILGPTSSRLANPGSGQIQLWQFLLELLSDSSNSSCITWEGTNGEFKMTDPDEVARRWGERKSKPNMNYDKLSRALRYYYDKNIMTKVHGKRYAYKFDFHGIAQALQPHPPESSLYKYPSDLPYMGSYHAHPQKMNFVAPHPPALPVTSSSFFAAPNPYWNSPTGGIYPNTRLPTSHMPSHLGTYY
# Outline: as §1
# ELF1 = ELF1 (Homo sapiens, UniProt P32519 1-619)
# Outline: as §1
# EHF = target: T5, EHF (Homo sapiens, UniProt Q9NZC4 1-300)
# T5 sequence: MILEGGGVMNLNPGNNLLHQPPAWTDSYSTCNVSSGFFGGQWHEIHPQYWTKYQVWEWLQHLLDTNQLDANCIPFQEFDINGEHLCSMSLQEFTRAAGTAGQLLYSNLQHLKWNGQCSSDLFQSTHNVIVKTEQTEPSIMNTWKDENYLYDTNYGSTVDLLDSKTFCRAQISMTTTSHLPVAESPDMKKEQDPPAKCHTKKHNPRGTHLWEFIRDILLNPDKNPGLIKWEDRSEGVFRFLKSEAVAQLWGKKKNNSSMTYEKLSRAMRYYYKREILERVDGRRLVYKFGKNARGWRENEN
# Outline: as §1
# SPI1 = SPI1 (Homo sapiens, UniProt P17947 1-270)
# Outline: as §1
# SPIB = SPIB (Homo sapiens, UniProt Q01892 1-262)
# Outline: as §1
# ELK3 = target: T6, ELK3 (Homo sapiens, UniProt P41970 1-407)
# T6 sequence: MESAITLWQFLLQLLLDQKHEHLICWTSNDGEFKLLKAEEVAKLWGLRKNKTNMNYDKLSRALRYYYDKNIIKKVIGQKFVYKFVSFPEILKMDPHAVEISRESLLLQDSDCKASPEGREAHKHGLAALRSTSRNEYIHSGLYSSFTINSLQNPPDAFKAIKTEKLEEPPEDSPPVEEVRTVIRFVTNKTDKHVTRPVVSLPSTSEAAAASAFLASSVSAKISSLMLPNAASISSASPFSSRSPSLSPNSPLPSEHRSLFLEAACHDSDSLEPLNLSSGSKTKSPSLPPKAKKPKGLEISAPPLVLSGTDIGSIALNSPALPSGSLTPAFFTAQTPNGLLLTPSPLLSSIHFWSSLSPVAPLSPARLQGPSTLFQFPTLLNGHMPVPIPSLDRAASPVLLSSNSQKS
# Outline: as §1
# Chain of ELF1 (P32519 whole entry): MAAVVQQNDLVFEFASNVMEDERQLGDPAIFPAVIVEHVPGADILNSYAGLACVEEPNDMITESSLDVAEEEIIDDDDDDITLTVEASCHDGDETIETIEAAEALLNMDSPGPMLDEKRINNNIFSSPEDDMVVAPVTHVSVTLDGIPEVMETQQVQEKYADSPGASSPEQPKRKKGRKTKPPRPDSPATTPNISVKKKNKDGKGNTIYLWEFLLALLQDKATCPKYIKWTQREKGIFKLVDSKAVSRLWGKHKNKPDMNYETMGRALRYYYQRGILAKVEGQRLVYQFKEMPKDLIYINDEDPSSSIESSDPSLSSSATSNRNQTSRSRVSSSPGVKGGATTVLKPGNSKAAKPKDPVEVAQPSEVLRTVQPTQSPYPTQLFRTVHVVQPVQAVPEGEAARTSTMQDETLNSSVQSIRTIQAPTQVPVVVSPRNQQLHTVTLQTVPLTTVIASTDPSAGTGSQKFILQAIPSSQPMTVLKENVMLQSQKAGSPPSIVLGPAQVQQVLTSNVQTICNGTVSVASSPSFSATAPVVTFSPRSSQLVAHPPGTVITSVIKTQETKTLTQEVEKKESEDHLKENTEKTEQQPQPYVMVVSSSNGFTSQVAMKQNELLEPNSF
# Chain of SPIB (Q01892 whole entry): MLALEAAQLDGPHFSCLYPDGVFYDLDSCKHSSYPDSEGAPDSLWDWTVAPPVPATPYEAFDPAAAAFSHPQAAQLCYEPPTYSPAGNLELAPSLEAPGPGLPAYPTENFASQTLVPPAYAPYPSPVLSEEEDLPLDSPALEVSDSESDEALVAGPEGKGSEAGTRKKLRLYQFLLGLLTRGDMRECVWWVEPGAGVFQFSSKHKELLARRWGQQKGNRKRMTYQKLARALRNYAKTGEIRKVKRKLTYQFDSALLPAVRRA
sequence,measurement,setting,value
TTATTC,binding signal,FLI1,"1.48 fold enrichment (6-mer frequency, TF over GST control)"
same,binding signal,ELK1,"1.41 fold enrichment (6-mer frequency, TF over GST control)"
same,binding signal,GABPA,"1.38 fold enrichment (6-mer frequency, TF over GST control)"
same,binding signal,ERG,"1.34 fold enrichment (6-mer frequency, TF over GST control)"
same,binding signal,ELF1,"1.3 fold enrichment (6-mer frequency, TF over GST control)"
same,binding signal,EHF,"1.29 fold enrichment (6-mer frequency, TF over GST control)"
same,binding signal,SPI1,"1.33 fold enrichment (6-mer frequency, TF over GST control)"
same,binding signal,SPIB,"1.39 fold enrichment (6-mer frequency, TF over GST control)"
same,binding signal,ELK3,"1.45 fold enrichment (6-mer frequency, TF over GST control)"

# — publication PMC7862700, “An all-to-all approach to the identification of sequence-specific readers for epigenetic DNA modifications on cytosine”
